NIH3T3 tox = NIH 3T3 cell cytotoxicity; 94,000 compounds, 4.3% hits; NIH 3T3 viability, CellTiter-Glo ATP luminescence, 48-72 h; AID 1345082; Potency, µM (series often up to 96.7 µM), hits mostly inhibitors; further: nearly all actives have a fitted effect of over 55% in size
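Mouse fibroblast NIH 3T3 cells, 400 per well, received compound via pintool and were incubated for 48 or 72 hr prior to CellTiter-Glo ATP luminescence measurement.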
NPR1 antag = blocks ANP-stimulated signaling of human Npr1 receptor | AID 1347048 | P16066 | 76,000 compounds, 1.6% hits | HEK293 hNpr1 GloSensor cGMP, ANP-stimulated luminescence | Potency, µM (doses to about 46.3 µM), usual class: inhibitors; calls by dose curve; further: nearly all actives have a fitted effect of over 60% in size
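Compound pre-incubated 30 min at room temperature on GloSensor-loaded HEK293 cells stably carrying hNpr1 and the pGS-40F cGMP biosensor. Stimulation uses hNppA at 0.1 nM final; luminescence is taken at baseline and 20 min post-agonist.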
HEK cytotox = kills HEK 293 cells | HEK 293 viability, ATP luminescence (CellTiter-Glo), 48-72 h | 94,000 compounds, 6.6% hits | AID 1345083 | Potency, µM (series often up to 115 µM), actives largely listed as inhibitors; further: nearly all actives have a fitted effect of over 60% in size
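Read-out: CellTiter-Glo ATP luminescence. Cells: HEK 293, 250 cells/well. Exposure: 48 or 72 hr, 37 degree Celsius.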
SNCA expr inhib = reduces expression of the alpha-synuclein gene; HEK-293 SNCA-luciferase knock-in, luminescence, 24 h; Potency, µM (titrated, usually from 57.2 µM), hits mostly inhibitors; 140,000 compounds, 0.17% hits; further: nearly all actives have a fitted effect of over 45% in size
SNCA viab count = counter-screen for SNCA expression inhibitors: cell viability; 150,000 compounds, 0.12% hits; AID 1671193; HEK-293-SNCA-luc viability, GF-AFC fluorescence, 24 h; Potency, µM (titrated, usually from 57.1 µM), actives largely listed as cytotoxic; further: nearly all actives have a fitted effect of over 30% in size
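HEK-293-SNCA-luc cells (1500/well) plated 24 h, then exposed 24 h to a dilution series; GF-AFC added 30 min at 37C, fluorescence 405/540 nm; normalised to medium-only and DMSO wells, Hill fit.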
FLuc inh = blocks purified firefly luciferase enzyme activity | P08659 | purified P. pyralis luciferase, luminescence, biochemical | Potency, µM (top dose mostly 115 µM), usual class: inhibitors | 76,000 compounds, 2.5% hits; further: nearly all actives have a fitted effect of over 65% in size
Target sequence (P08659 whole entry, looked up): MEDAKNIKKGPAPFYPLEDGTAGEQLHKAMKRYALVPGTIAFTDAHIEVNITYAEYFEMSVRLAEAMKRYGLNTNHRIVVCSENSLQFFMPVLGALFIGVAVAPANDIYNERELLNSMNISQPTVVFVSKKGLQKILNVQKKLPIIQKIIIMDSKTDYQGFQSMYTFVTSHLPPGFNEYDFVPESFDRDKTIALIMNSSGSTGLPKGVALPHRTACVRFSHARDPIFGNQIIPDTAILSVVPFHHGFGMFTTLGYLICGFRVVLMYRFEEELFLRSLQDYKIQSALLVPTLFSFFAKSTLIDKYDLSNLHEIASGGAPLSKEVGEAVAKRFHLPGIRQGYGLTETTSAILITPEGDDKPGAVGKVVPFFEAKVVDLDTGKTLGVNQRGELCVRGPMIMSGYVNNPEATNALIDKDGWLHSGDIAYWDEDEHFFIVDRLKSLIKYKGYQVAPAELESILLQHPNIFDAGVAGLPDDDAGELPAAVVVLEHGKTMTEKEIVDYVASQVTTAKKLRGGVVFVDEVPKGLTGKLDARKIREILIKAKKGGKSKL
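FLuc 10nM, D-luciferin 10uM, ATP 10uM, Mg acetate 10mM, Tris acetate pH 7.5, Tween/BSA; cpd qHTS; enzyme added last; CCD luminescence.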
Hits are given with their value; - = inactive; ? = inconclusive; . = not tested or not shown; ! = not active in a repeat; [ ] = another dose, or the depositor's remark. Rows were chosen to be rich in hits. Some 7.4% of all compounds tested hit in one or more screens of this group. Unless noted, the call rests on the fitted dose curve; in most records, active means well fitted curve in the direction sought with a large enough effect; inconclusive means small, poorly fitted or top-dose-only effect, or another doubt; inactive means no such curve, though single readings can be large; an effect the other way counts as inactive or inconclusive.

SMILES	NIH3T3 tox	NPR1 antag	HEK cytotox	SNCA expr inhib	SNCA viab count	FLuc inh
CCn1ccc2oc(C)c(C(=O)NCc3ccc(F)cc3Cl)c2c1=O	?	-	?	-	-	-
O=C(Nc1ccc(F)cc1F)c1cc(-c2ccc[nH]2)n[nH]1	-	-	?	-	-	14µM
Cc1ccc(S(=O)(=O)N2CCc3nc(N(C)Cc4cccnc4)[nH]c(=O)c3CC2)cc1	?	-	?	-	-	-
COc1ccc2nc([C@H]3CCN(Cc4ccncc4)C3)[nH]c2c1	-	-	-	-	-	-
COc1ccccc1OCC(=O)c1ccc2c(c1)N(C(C)C(=O)NCCc1ccccc1)C(=O)CO2 (stereo not given)	?	-	?	-	-	-
COc1ccccc1Oc1ncccc1CNC(=O)Nc1cccc(C#N)c1	31.6µM	-	?	-	-	-
C[S+](=O)([O-])N1CCc2nc(C3CC3)nc(-c3ccc(Cl)cc3)c2C1	32µM	.	?	-	-	.
CC(C)NC(=O)c1cn2cc(-c3ccccc3)sc2n1	?	.	71µM	-	-	.
COCCCNc1nc(-c2c(C)noc2C)cc2cc(CN(C)C)oc12	?	-	-	-	-	-
Cc1ccc(Nc2ccnc(N3CCC(N[S+](=O)([O-])c4c(C)noc4C)CC3)n2)cc1	?	.	?	-	-	.
Oc1ccccc1CN1CC(CNc2cccnc2)C2(C1)CN(c1ccccc1)C2 (stereo not given)	?	-	63.1µM	-	-	-
Fc1ccc2nc([C@H]3CCN(Cc4cccs4)C3)[nH]c2c1	?	?	71µM	-	-	40µM
CC(C)c1noc(-c2cn(C3CCCN(C(=O)c4ccncc4)C3)nn2)n1 (stereo not given)	-	-	-	-	-	-
CNS(=O)(=O)CCNc1nc(-c2ccccn2)nc2c1c(C)nn2C	-	-	-	-	-	-
COc1ccc(-c2cnc3[nH]cc(CC(=O)NCc4cccnc4)c3c2)cc1OC	15.8µM	-	?	-	-	-
CCC(CC)NC(=O)CCC1CCN(C(=O)c2ccccc2F)CC1	-	-	-	-	-	-
CCOC(=O)C1=CN(CC(=O)Nc2ccc(C)c(C)c2)S(=O)(=O)N=C1C	-	-	?	-	-	-
CCC(C)NC(=O)N1CC(Oc2ccc(-c3noc(COC)n3)cc2)C1 (stereo not given)	?	.	?	-	-	.
CCc1ccc(-c2cn3nc(CC)sc3n2)cc1	.	.	.	?	-	.
Cc1cc(C)cc(NC(=O)c2cc3n(n2)CC(c2ccc4c(c2)OCO4)OC3)c1 (stereo not given)	?	-	89µM	-	-	-
CCOC(=O)N1CCC(NCCNC(=O)c2ccccc2C)CC1	.	.	.	.	-	.
Cn1cc(C2CCN(C(=O)c3sc(Cl)c(Cl)c3Cl)CC2)c2ccccc21	?	-	?	-	-	-
COCC(=O)N1CC(N2C(=O)c3c(c(C)nn3-c3ccccc3)C2C(C)C)C1 (stereo not given)	-	.	-	.	.	.
COc1ccccc1Cn1c(-c2ccc(Cl)cc2)nc(C)c(CCO)c1=O	?	-	32µM	-	-	-
COc1ccc(-c2cnc([C@@H]3COCCN3Cc3cn(C)c4ccccc34)[nH]2)cc1	63µM	?	?	?	?	-
SMILES	NIH3T3 tox	NPR1 antag	HEK cytotox	SNCA expr inhib	SNCA viab count	FLuc inh
N#Cc1ccc(C(=O)N2CCC(n3cc(-c4nc(-c5ccccc5)no4)nn3)C2)cc1 (stereo not given)	?	?	?	-	-	?
CC(C)(O[C@@H]1O[C@H](CO)[C@@H](O)[C@H](O)[C@H]1O)C(OC(=O)/C=C\c1ccc(O)cc1)C(=O)OCc1ccc(O[C@@H]2O[C@H](CO)[C@@H](O)[C@H](O)[C@H]2O)cc1 (stereo not given in full)	.	.	.	.	-	.
COc1ccc(-c2cc(N3CCC(NC(=O)c4cccc(OC(F)(F)F)c4)C3)n[nH]2)cc1 (stereo not given)	?	-	39.8µM	-	-	-
NC(=O)[C@@H](Cc1ccccc1)NC(=O)C1=C[C@@H](NC(=O)c2cnccn2)[C@@H](O)[C@H](O)C1	-	-	-	-	-	-
O=C(Cc1c[nH]c2ncc(-c3ccccc3)cc12)Nc1cccnc1	28.2µM	-	70.8µM	?	-	-
Cc1noc2c(NC3CCN(C)CC3)cc(-c3cccs3)nc12	?	-	79µM	-	-	-
COc1ccc(C(=O)N2CCC3(CC2)CC(C(C)C)=NO3)cc1	100µM	-	-	-	-	-
CCC#CCN1CCc2ccccc2N(CC(O)COCc2ccco2)CCC1=O (stereo not given)	?	.	?	-	-	.
O=C(Nc1cc(F)c(F)c(F)c1)N1CCC(OC2CCN(Cc3ccccc3)CC2)CC1	35µM	-	?	-	-	-
COc1ccc(-c2nc(N3CCOCC3)cc3c2CN(CC2CC2)C3=O)cn1	?	-	?	-	-	-
F[C@@H]1CN(C2CCC2)C[C@@H]1OCc1nc2ccccc2o1	-	-	-	-	-	79.4µM
NC(=O)C1CCCN(Cc2ccc(-c3cnc4c(OCc5ccccc5)nccn34)cc2)C1 (stereo not given)	39.8µM	-	44.7µM	-	-	44.7µM
Cc1ccc(-c2cc(C(=O)NCc3ccccc3F)c3cnn(C)c3n2)cc1	-	.	-	-	-	.
Cc1ccc(C)c(C(=O)NC2CCN(c3cc(-c4ccc(F)cc4)[nH]n3)C2)c1 (stereo not given)	?	-	?	-	-	-
CNC(=O)CCn1ncc2cc(OCc3ccccc3-c3ccc(F)cc3)ccc21	?	-	70.8µM	-	-	?
OC[C@@H]1CN(Cc2ccc(F)cc2)C[C@H]1c1nc(-c2ccncc2)no1	?	14µM	?	-	-	?
